Bioassay records deposited in PubChem by National Center for Advancing Translational Sciences (NCATS).
Most compounds without a hit are left out; they make up all but 14% or so of the library.
Sm TGR block = blocks Schistosoma mansoni thioredoxin glutathione reductase | purified TGR, DTNB reduction, TNB absorbance 405 nm | actives 3% (n = 360,000) | Potency, µM (titrated, usually from 114 µM), usual class: inhibitors; further: nearly all actives have a fitted effect of over 60% in size
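TGR 20 nM + NADPH 100 uM (dispensed conc.), cpd preinc 15 min RT; start with NADPH (500 uM addition) then DTNB (15 mM addition). Kinetic TNB absorbance, 405 nm filter. Four-parameter Hill fit across titration.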
Pf growth 96h = P. falciparum growth inhibition at 96 hour, primary screen for plastid delayed-death inhibitors. P. falciparum luciferase reporter growth, 96 h. Potency, µM (highest dose often 28.7 µM), hits mostly inhibitors. actives 6.9% (n = 320,000)
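Delayed-death screen, second-generation endpoint: infected erythrocytes, 2% hematocrit, 0.05% parasitemia final; 96 hours at 37 C, 5% CO2; luciferase detection reagent; luminescence decrease equals reduced growth.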
Pf growth 48h = inhibits P. falciparum growth in the first generation, 48 h. actives 5.9% (n = 310,000). Potency, µM (titrated, usually from 28.7 µM), actives largely listed as inhibitors. P. falciparum luciferase growth in erythrocytes, 48 h. AID 504832
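Firefly luciferase activity from engineered P. falciparum reports growth; inhibitors lower the luminescent signal. Cultures contained 2% hematocrit erythrocytes at 0.1% final parasitemia.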
Giardia FBPA inh-1 = Giardia lamblia aldolase inhibition | purified Giardia FBPA | Potency, µM (doses to about 59.6 µM), actives largely listed as inhibitors | actives 0.71% (n = 290,000) | AID 2451; further: nearly all actives have a fitted effect of over 55% in size
Target sequence (A8B2U2 whole entry, looked up): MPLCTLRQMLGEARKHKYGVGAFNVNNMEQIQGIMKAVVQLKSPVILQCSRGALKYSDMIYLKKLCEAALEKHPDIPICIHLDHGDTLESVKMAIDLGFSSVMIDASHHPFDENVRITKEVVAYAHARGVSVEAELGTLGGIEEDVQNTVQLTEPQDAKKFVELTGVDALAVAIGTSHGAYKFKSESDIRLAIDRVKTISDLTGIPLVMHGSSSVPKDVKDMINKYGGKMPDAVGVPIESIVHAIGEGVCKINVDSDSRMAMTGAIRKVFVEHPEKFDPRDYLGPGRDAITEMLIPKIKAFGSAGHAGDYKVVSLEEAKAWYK
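40 nM FBPA preincubated 10 min at RT with compound (up to 57.5 uM final), then substrate plus GAPDH/TPI/NAD/arsenate coupling and diaphorase/resazurin added. Fluorescence read after 20 min at RT, 525/598 nm.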
HCMV antiviral = blocks human cytomegalovirus replication. HFF cells, HCMV-luciferase reporter, 72 h; hits give low values. actives 4.5% (n = 410,000). AID 1259415. activity change, negative = inhibition, % at 57.5 µM; in the data active means activity change below about -60%; inconclusive means no clear call, values can overlap the other calls; inactive means above about -39%
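Screen run at 2 compound doses on HFFs infected with reporter HCMV, MOI 1 PFU/cell. Luciferase activity from cell lysates at 72 h post infection gave inhibition relative to buffer-only and Salinomycin wells.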
Giardia growth = blocks growth of Giardia lamblia trophozoites | Giardia lamblia trophozoite growth inhibition | Potency, µM (titrated, usually from 57.5 µM), most hits filed as inhibitors | shares compounds with Giardia FBPA inh-1 | actives 5% (n = 1,500);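 further: trophozoites exposed to compound for 48 h at 37 °C; nearly all actives have a fitted effect of over 70% in size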
Mammal cell tox = counter-screen for Giardia aldolase inhibitors: mammalian cell toxicity; shares compounds with Giardia FBPA inh-1; mammalian cell viability counter-screen, qHTS; Potency, µM (doses to about 57.5 µM), most hits filed as inhibitors; actives 4% (n = 1,500); AID 2786;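 further: Chinese hamster ovary cells used as mammalian cytotoxicity surrogate; viability measured as cellular ATP by luminescence; compound exposure lasted 48 h before reading; nearly all actives have a fitted effect of over 60% in size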
Giardia FBPA inh-2 = confirmation of Giardia fructose-bisphosphate aldolase inhibitors; shares compounds with Giardia FBPA inh-1; purified Giardia aldolase enzyme activity, qHTS; Potency, µM (highest dose often 57.5 µM), hits mostly inhibitors; actives 5% (n = 1,500); AID 2787; further: nearly all actives have a fitted effect of over 45% in size
Rabbit aldolase = blocks rabbit muscle aldolase in Giardia aldolase selectivity test; shares compounds with Giardia FBPA inh-1; Rabbit muscle FBPA enzyme inhibition, selectivity counter-screen; Potency, µM (titrated, usually from 57.5 µM), hits mostly inhibitors; actives 4% (n = 1,500); AID 2794; further: nearly all actives have a fitted effect of over 60% in size
Target sequence (P00883 whole entry, looked up): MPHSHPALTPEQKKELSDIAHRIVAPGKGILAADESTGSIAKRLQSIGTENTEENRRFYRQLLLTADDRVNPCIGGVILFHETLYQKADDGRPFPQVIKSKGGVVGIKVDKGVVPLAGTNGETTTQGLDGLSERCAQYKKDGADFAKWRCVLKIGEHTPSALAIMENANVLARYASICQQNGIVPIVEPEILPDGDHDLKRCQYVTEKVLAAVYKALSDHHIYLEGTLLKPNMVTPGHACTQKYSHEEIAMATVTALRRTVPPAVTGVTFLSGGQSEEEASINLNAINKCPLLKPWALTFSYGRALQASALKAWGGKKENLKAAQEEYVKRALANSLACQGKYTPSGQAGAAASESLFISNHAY
GAPDH counter = GAPDH inhibition flagged for Giardia aldolase hits; Potency, µM (doses to about 57.5 µM), usual class: inhibitors; AID 2795; shares compounds with Giardia FBPA inh-1; actives 6% (n = 1,500); GAPDH coupling enzyme counterscreen, biochemical, qHTS; further: nearly all actives have a fitted effect of over 55% in size
CLK4 ADP-Glo = confirmation of inhibitors of human CDC-like kinase 4; recombinant Clk4, RS peptide, ADP-Glo luminescence; Potency, µM (series often up to 80 µM), hits mostly inhibitors; shares compounds with Pf growth 48h; actives 80% (n = 65)
CLK4 cf ADP-FP = CLK4 (human) inhibition, Transcreener FP confirmation | actives 70% (n = 65) | shares compounds with Pf growth 48h | recombinant Clk4, ADP Transcreener FP, RS peptide | Potency, µM (series often up to 80 µM), most hits filed as inhibitors
A number is an active result; . = inactive; ? = inconclusive; / = no result given; [ ] = another dose, or the depositor's remark. Unless noted, the call rests on the fitted dose curve; in most records, active means well fitted curve in the direction sought with a large enough effect; inconclusive means small, poorly fitted or top-dose-only effect, or another doubt; inactive means no such curve, though single readings can be large; an effect the other way counts as inactive or inconclusive.

SMILES	Sm TGR block	Pf growth 96h	Pf growth 48h	Giardia FBPA inh-1	HCMV antiviral	CLK4 ADP-Glo	CLK4 cf ADP-FP	others
Cc1cccc(CNc2ncnc3ccc(-c4ccc5c(c4)OCO5)cc23)c1	.	3.29µM	5.86µM	.	?	0.112µM	0.1µM
CN(Cc1ccco1)c1ncnc2ccc(-c3ccc4c(ccn4C)c3)cc12	.	9.28µM	10.4µM	/	-99.2	14.1µM	?
CCN(CC)CCCNC(=O)c1cc(Cl)c(NC(=O)C2=C(C)OCCS2)cc1OC	.	?	?	.	.	/	/
O=C(CN1CCOCCOCCOCC1)Nc1ccccc1	.	.	/	.	.	/	/
Fc1cccc(CNc2ncnc3ccc(-c4ccccc4Cl)cc23)c1	.	2.08µM	5.86µM	/	/	7.94µM	10µM
Cc1ccc(S(=O)(=O)c2ccc(Oc3cccc(C)c3)cc2)cc1	.	.	.	.	.	/	/
O=C(COC(=O)Cc1ccc(S(=O)(=O)N2CCOCC2)s1)Nc1ccc(OC(F)F)cc1	/	/	/	/	.	/	/
O=C(NNC1=Nc2ccccc2SC1)c1ccc(Cl)cc1	.	?	?	.	?	/	/
COc1ccc(C(=O)C[C@@H]2OC[C@H](Cc3ccccc3)N2S(=O)(=O)c2ccc(C)cc2)cc1OC	/	/	/	/	.	/	/
Cc1ccc(-n2cnc3c(=O)[nH]cnc32)cc1[N+](=O)[O-]	/	/	/	/	.	/	/
Cc1cccc(CNc2ncnc3ccc(-c4ccccc4Cl)cc23)c1	.	1.47µM	5.22µM	/	.	7.94µM	?
O=C(NCCS(=O)(=O)N1CCN(c2cccc(Cl)c2)CC1)C(c1ccccc1)c1ccccc1	.	/	/	/	.	/	/
c1csc(CNc2ncnc3ccc(-c4ccc5c(c4)OCO5)cc23)c1	.	?	?	.	.	0.0708µM	0.0447µM
Cc1nc(NC(=O)/C=C/c2ccccc2)sc1C(=O)N1CCCCC1	.	?	.	.	.	/	/
COCCN(CC1CCCN(C2Cc3ccccc3C2)C1)C(=O)c1cccc(C)c1 (centres undefined)	?	.	?	.	.	/	/
Cc1cccc(-c2ccc3ncnc(NCc4cc(C)cs4)c3c2)c1	.	9.28µM	11.7µM	/	/	14.1µM	?
CCOc1ccccc1NC(=O)C(=O)N/N=C/c1ccc([N+](=O)[O-])cc1	.	.	.	.	?	/	/
COC(=O)[C@H]1[C@H](CO)[C@H]2Cn3c(cccc3=O)[C@H]2N1Cc1ccccc1F	/	/	/	/	.	/	/
c1csc(CNc2ncnc3ccc(-c4ccoc4)cc23)c1	.	?	?	.	-91.7	0.224µM	0.251µM
CN1/C(=C/c2cccc[n+]2CCO)Sc2ccccc21	.	?	?	.	?	/	/
Cc1csc(CNc2ncnc3ccc(-c4ccc5c(ccn5C)c4)cc23)c1	.	5.86µM	3.7µM	/	/	14.1µM	39.8µM
Nc1ccc(N2CCOCC2)c(S(=O)(=O)Nc2ccccc2Cl)c1	/	/	/	/	.	/	/
CN(Cc1ccco1)c1ncnc2ccc(-c3ccc4c(c3)OCO4)cc12	.	?	?	.	.	0.0631µM	0.0501µM
COc1ccc(-c2nc(CC(=O)Nc3cccc(S(=O)(=O)NC4=NCCC4)c3)cs2)cc1	.	?	.	/	.	/	/
O=C(Nc1ccc(Cl)cc1)C1Cc2c(-c3cccc(F)c3)ccnc2O1 (centres undefined)	/	/	/	/	.	/	/
SMILES	Sm TGR block	Pf growth 96h	Pf growth 48h	Giardia FBPA inh-1	HCMV antiviral	CLK4 ADP-Glo	CLK4 cf ADP-FP	others
COc1cccc(-c2ccc3ncnc(NCc4cccnc4)c3c2)c1	.	?	?	.	-77.4	2.51µM	4.47µM
Cc1cccc(CNc2ncnc3ccc(-c4cccc(Cl)c4)cc23)c1	.	4.15µM	6.57µM	/	/	12.6µM	?
Cc1csc(CNc2ncnc3ccc(-c4cccc(Cl)c4)cc23)c1	.	2.33µM	7.38µM	/	.	12.6µM	?
c1cncc(CNc2ncnc3ccc(-c4ccco4)cc23)c1	8.91µM	?	?	/	/	2.82µM	8.91µM
CCOC(=O)CC(NC(=O)CCc1c(C)nc2cc(-c3ccccc3)nn2c1C)c1ccc(C)cc1 (centres undefined)	.	/	/	/	?	/	/
Fc1cccc(CNc2ncnc3ccc(-c4cccnc4)cc23)c1	.	14.7µM	?	/	/	2.82µM	6.31µM
CCCc1nc2ccc(C(=O)OC)cn2c1Cc1ccccc1OC	/	/	/	/	.	/	/
CC(C)OC(=O)N(C)C[C@H]1OCc2cnnn2CCCC(=O)N([C@H](C)CO)C[C@H]1C	/	/	/	/	.	/	/
Cc1ccc(S(=O)(=O)N2CCN(c3nc(-c4cccs4)nc4ccccc34)CC2)cc1	/	/	/	/	.	/	/
O=C(NCc1ccccc1)c1ccc2nccnc2c1	.	.	/	.	?	/	/
CC1CCCN(S(=O)(=O)c2ccc(C(=O)Nc3nnc(C4=COCCO4)o3)cc2)C1 (centres undefined)	.	?	.	28µM	.	/	/	Giardia growth=.;Mammal cell tox=.;Giardia FBPA inh-2=.;Rabbit aldolase=.;GAPDH counter=.
O=C(O)CN1C(=O)CN=C(c2ccccn2)c2cc(Cl)ccc21	.	.	.	19.9µM	.	/	/	Giardia growth=.;Mammal cell tox=.;Giardia FBPA inh-2=.;Rabbit aldolase=.;GAPDH counter=.
Cc1nc(SCC(=O)Nc2c(C)n(C)n(-c3ccccc3)c2=O)c(C#N)c(C)c1C	.	.	.	/	.	/	/
COc1ccc(OCC(=O)Nc2ccccc2C(=O)NC2CC2)cc1	.	.	.	/	.	/	/
Cc1cccc(-c2ccc3ncnc(NCc4cccc(F)c4)c3c2)c1	.	1.31µM	0.0415µM	/	/	3.98µM	7.94µM
CN(Cc1ccco1)c1ncnc2ccc(-c3cccc(Cl)c3)cc12	.	9.28µM	6.57µM	/	/	1.41µM	1.58µM
Cc1[nH]c(=S)[nH]c(=O)c1CCC1OCCO1	.	.	.	7.08µM	.	/	/	Giardia growth=.;Mammal cell tox=.;Giardia FBPA inh-2=.;Rabbit aldolase=.;GAPDH counter=.
Cc1cccc(-c2ccc3ncnc(N(C)Cc4ccco4)c3c2)c1	.	?	11.7µM	/	/	2.51µM	3.16µM
Cc1csc(CNc2ncnc3ccc(-c4ccco4)cc23)c1	.	.	?	/	/	.	.
Cc1cc(=O)[nH]c(Nc2cccc(Cl)c2C)n1	.	.	.[0.00184 µM]	.	.	/	/
